Measurements as given in PubChem BioAssay.

Tests used:
PEG-3 [1] = molecular target: PEG-3 (UniProt Q6IN02); assay: inhibition of PEG-3 promoter-driven reporter – cell-based, HeLa, luciferase, CREF/GAPDH counter-screen panel, dose response (AID 624167); settings: CREF/GAPDH counter-screens; HeLa PEG-Prom luciferase reporter, overnight, run 1, dose range 1, at 100 µM (top of the series) unless noted
PEG-3 [2] = molecular target: PEG-3 (UniProt Q6IN02); assay: as above; settings: CREF/GAPDH counter-screens; HeLa PEG-Prom luciferase reporter, overnight, run 2, dose range 1, at 100 µM (top of the series) unless noted

PEG-3, sequence (Q6IN02 whole entry, looked up): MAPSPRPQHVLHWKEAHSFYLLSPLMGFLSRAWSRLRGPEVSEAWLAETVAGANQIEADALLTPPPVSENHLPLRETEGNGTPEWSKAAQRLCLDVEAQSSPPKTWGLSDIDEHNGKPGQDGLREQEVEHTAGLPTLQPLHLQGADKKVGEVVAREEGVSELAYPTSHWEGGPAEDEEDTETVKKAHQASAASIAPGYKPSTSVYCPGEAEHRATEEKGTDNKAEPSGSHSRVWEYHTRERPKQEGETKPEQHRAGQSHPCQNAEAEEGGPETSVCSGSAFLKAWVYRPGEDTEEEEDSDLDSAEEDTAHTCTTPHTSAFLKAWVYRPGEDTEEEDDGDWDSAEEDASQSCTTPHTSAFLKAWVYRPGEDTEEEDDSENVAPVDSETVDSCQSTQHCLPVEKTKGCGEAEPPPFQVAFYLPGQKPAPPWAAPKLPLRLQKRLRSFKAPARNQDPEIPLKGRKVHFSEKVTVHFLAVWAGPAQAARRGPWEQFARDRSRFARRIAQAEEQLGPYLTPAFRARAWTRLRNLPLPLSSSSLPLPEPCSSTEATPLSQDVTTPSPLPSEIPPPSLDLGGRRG

Row | Compound | inhibition (PEG-3 [1]) | inhibition (PEG-3 [2])
1 | COc1ccccc1CN(C)C(=O)c1cc(-c2cccs2)nc2ccccc12 | 99% | 98.8%
2 | COc1ccc(OC)c(-c2cc(C(=O)N3CCN(c4ncccn4)CC3)c3ccccc3n2)c1 | 54.9% | 59.3%
3 | COc1cc(CNC(C)(C)CO)cc(Br)c1OCc1ccc(Cl)cc1 | 99% | 98.9%
4 | Cc1cccc(N=C2Sc3nc4c(C)c(C)ccc4cc3CN2CCN2CCOCC2)c1 | 85.6% | 93.7%
5 | Cc1cc(Cl)n2ncc(-c3ccccc3)c2n1 | 102% | 102%
6 | Cc1ccc2[nH]c3c(c2c1)CCCC3NC(=O)CCl (configuration not stated) | 97% | 96.5%
7 | CCc1nc(Sc2nnnn2-c2ccccc2)c2c3c(sc2n1)CCCC3 | 68.7% | 91.8%
8 | CCc1nc(Nc2ccc(N3CCN(C(C)=O)CC3)cc2)c2oc3ccccc3c2n1 | 101% | 99.9%
9 | C[C@@]12C(=O)Nc3cc(Cl)ccc3C(=O)N1[C@H]1c3cc(Cl)ccc3OC[C@@H]1[C@@H]2c1ccccc1 | 32.1% | 36.4%
10 | O=S(=O)(c1cccs1)N1CCN(c2ccnc3cc(Cl)ccc23)CC1 | 83.3% | 90.7%
11 | CC1=CC(C)[C@H](/C=N/n2c(=O)[nH]c3c([nH]c4ccc(Br)cc43)c2=O)C(C)C1 (some centres not stated) | 12.7% | 77.5% [run 2, dose range 1, at 12.5 µM]
12 | CCCOc1ccc(NC(=O)CC2C(=O)N(CC)C(=S)N2CCCN2CCN(Cc3ccccc3)CC2)cc1 (configuration not stated) | 98.9% | 101%
13 | O=C(C(=O)N(Cc1ccccc1)Cc1ccccc1)c1c(-c2ccccc2)[nH]c2ccccc12 | 20.8% | 46.6%
14 | CC(C)CC(N)c1csc(Nc2ccc(C(=O)c3ccccc3)cc2)n1 (configuration not stated) | 102% | 101%
15 | CCN1CCc2c(sc(NC(=O)c3ccc(S(=O)(=O)N4CCCCCC4)cc3)c2C(=O)NC)C1 | 94.4% | 94.9%
16 | COC(=O)CSC1=NS(=O)(=O)c2ccccc21 | 66.3% | 98%
17 | Cc1nc(N2CCN(c3ccccc3O)CC2)c2c(-c3ccccc3)csc2n1 | 94.8% | 94%
18 | CCOc1ccc2[nH]c3c(NCCc4ccc(OC)c(OC)c4)ncnc3c2c1 | 99% | 100%
19 | CCC(=C(c1ccc(OC)cc1)c1ccc(OC)cc1)c1cn(CC(O)CN2CCN(C)CC2)c2ccccc12 (configuration not stated) | 99.5% | 98.3%
20 | CCN(CC)CCNC(=O)c1ccc(NC(=O)c2cccc(S(=O)(=O)N(C)C3CCCCC3)c2)cc1 | 100% | 102%
21 | Cc1ccc2cc3c(N)c4c(C)ccc(C)c4nc3nc2c1 | 94.6% | 93.7%

Row | Compound | inhibition (PEG-3 [1]) | inhibition (PEG-3 [2])
22 | CCCCN(C)CCNC(=O)c1cc(-c2cccnc2)nc2ccc(S(=O)(=O)N3CCC(C)CC3)cc12 | 100% | 96.1%
23 | CCCCCCSc1cc(-c2nc3ccc(C)cn3c2NCCCC)ccc1OC | 98.7% | 101%
24 | COc1cc(-c2cc(C(=O)Nc3cc(S(=O)(=O)N4CCOCC4)ccc3C)c3ccccc3n2)cc(OC)c1OC | 55.1% | 61.8%
25 | Cc1cccc(/C=C2/Sc3ccc(C(=O)NCCN4CCCC4)cc3NC2=O)c1 | 99.2% | 101%
26 | Cc1cc(C)c2ccc(N)nc2c1O | 70.1% [run 1, dose range 1, at 50 µM] | 67.1% [run 2, dose range 1, at 50 µM]
27 | Cn1cc(CN2CCCC(C(=O)Nc3ccc(-c4cccc(F)c4)cc3)C2)cn1 (configuration not stated) | 101% | 102%
28 | O=C(C[n+]1ccc(-c2cc(C(=O)Nc3cccc(C(F)(F)F)c3)c3ccccc3n2)cc1)c1cccc([N+](=O)[O-])c1 | 101% | 102%
29 | O=C1CCC2S/C(=C/Nc3ccc(C(F)(F)F)cc3)C(=O)N12 (configuration not stated) | 87.1% | 85.3%
30 | COc1cccc2c1C(=N)c1c(O)c3c(c(O)c1C2=O)CC(O)(C(C)=O)CC3OC1CC(N)C(O)C(C)O1 (configuration not stated) | 99.1% | 102%
31 | CN(CCOc1ccc(Cl)cc1)C(=O)c1cc(-c2ccco2)nc2ccccc12 | 99.6% | 96.2%
32 | COc1cccc(-c2sc3ccc(OC)cc3c2-c2ccc(OCCN(C)C)cc2)c1 | 94.3% | 98.3%
33 | CCOC(=O)C1CCN(c2cc3c(cc2NC(=O)c2ccccc2OCC)n(C)c(=O)n3C)CC1 | 101% | 101%
34 | O=c1[nH]c(=O)n(C2OC(CO)C(O)C2O)cc1F (configuration not stated) | 68.7% | 76.9%
35 | Cc1ccc(C)c(CN2CCC(CNC(=O)Nc3ccc(F)c(Cl)c3)CC2)c1 | 102% | 101%
36 | COc1ccccc1C1c2ccc3ccccc3c2Oc2ncn(CCCO)c(=N)c21 (configuration not stated) | 102% | 98.3%
37 | COc1cccc(CN(C)C(=O)c2cc(-c3cccs3)nc3ccccc23)c1 | 84% | 101%
38 | COc1ccccc1NC(=S)NC1CCCCCCCCCCC1 | 48.3% | 102% [run 2, dose range 1, at 50 µM]
39 | CC(C)n1cc(CN2CCC(C(=O)Nc3cccc(-c4cccc(Cl)c4)c3)CC2)cn1 | 99.3% | 101%
40 | Cc1cc(C)cc(NC(=O)Cn2c(=O)oc3cc(S(=O)(=O)N4CCC(C)CC4)ccc32)c1 | 19.2% | 47.7%
41 | Cc1cc(Br)ccc1NC(=O)CN1C(=O)C2C3CC(c4ccccc4)C(C3)C2C1=O (configuration not stated) | 99.9% | 92.1%
42 | CCOC(=O)C1=C(COCCN)NC(C)=C(C(=O)OC)C1c1ccccc1Cl (configuration not stated) | 98.7% | 100%

Row | Compound | inhibition (PEG-3 [1]) | inhibition (PEG-3 [2])
43 | COc1cccc(C(=O)c2sc(NC(C)C)nc2N)c1 | 93.5% | 95.7%
44 | c1cc2c3c(cccc3c1)NC1(CCC3(CC1)Nc1cccc4cccc(c14)N3)N2 | 97.7% | 102%
45 | COc1cc(NC(=O)c2cccc(C)c2)ccc1NC(=O)c1cc2ccccc2o1 | 76.6% [run 1, dose range 1, at 50 µM] | 94.6% [run 2, dose range 1, at 50 µM]
46 | N=c1c2c(-c3ccccc3)c(-c3ccccc3)n(Cc3ccccc3)c2ncn1CCO | 96.4% | 97.6%
47 | CC1CCCC(C)N1C(=C(Cl)Cl)C(=C1SCCS1)[N+](=O)[O-] (configuration not stated) | 50.8% | 68.9%
48 | NCCc1c(-c2ccccc2)n(-c2ccccc2)c2ccccc12 | 97.5% | 102%
49 | CCN1CCCC1CN(Cc1cc2ccc(C)cc2[nH]c1=O)C(=S)Nc1ccc(OC)cc1 (configuration not stated) | 102% | 99.5%
50 | CC(=O)Nc1ccc(S(=O)(=O)N(Cc2ccco2)Cc2cc3ccccc3[nH]c2=O)cc1 | 91.7% | 71.7%
51 | Cc1nc(-c2ccc(F)cc2)c(CC(=O)N(C)CC(=O)Nc2ccc(Cl)c(C(F)(F)F)c2)s1 | 99.8% | 102%
52 | CCOc1cccc2sc(N(CCCN(C)C)C(=O)c3ccc(S(=O)(=O)N(CC)Cc4ccccc4)cc3)nc12 | 102% | 101%
53 | CCN(CC)CCSc1nnc2c3cc(C)ccc3n(Cc3ccccc3)c2n1 | 102% | 99.8%
54 | CC1(C)CC(NC(=O)c2sc3cc(Cl)ccc3c2Cl)CC(C)(C)N1 | 99.4% | 101%
55 | CC(=O)NC(c1ccccc1)c1cc(Cl)c2cccnc2c1O (configuration not stated) | 96.6% | 99.7%
56 | O=C1CSC(=S)N1Cc1cccnc1 | 96.9% | 101%
57 | CC(=O)Nc1ccc(Nc2nc(C)c([N+](=O)[O-])c(Nc3ccccc3)n2)cc1 | 99.5% | 93.4%
58 | CC1CCCCN1C(=O)c1cccc(NC2=C(Cl)C(=O)N(Cc3ccccc3)C2=O)c1 (configuration not stated) | 101% | 101%
59 | COC(=O)c1ccc(CNC(=O)Cn2cnc3c(NCc4ccccc4)ncnc32)cc1 | 97.3% | 74.3%
60 | CCCCCCCCCC[N+](C)(C)CC/C=C1/c2ccccc2Sc2ccc(Cl)cc21 | 99.8% | 101%
61 | Cc1ccc(NS(=O)(=O)c2cc3c4c(cccc4c2)C(=O)NC3=O)cc1C | 71.4% | 66.9%
62 | COc1cc(C(=O)/C=C/c2cccnc2)c([N+](=O)[O-])cc1OC | 102% | 99.8%
63 | O=C(Nc1ccc(S(=O)(=O)NC2=NCCCCC2)cc1)c1ccc([N+](=O)[O-])s1 | 102% | 101%

Row | Compound | inhibition (PEG-3 [1]) | inhibition (PEG-3 [2])
64 | O=S(=O)(NC1CC(NS(=O)(=O)OCC(Cl)(Cl)Cl)C2CCCCC12)OCC(Cl)(Cl)Cl (configuration not stated) | 102% | 99.2%
65 | CCN(c1ccccc1)S(=O)(=O)c1ccc(C(=O)N(CCCN(C)C)c2nc3cc4c(cc3s2)OCO4)cc1 | 97.6% | 99%
66 | Cn1c(=O)c(C(=O)CCl)c(N)n(Cc2ccccc2)c1=O | 102% | 97.2%
67 | CC(=O)c1cccc(-c2csc3ncnc(Sc4nnnn4C)c23)c1 | 99.4% | 100%
68 | COCc1ccc(CN2CCC(C(=O)Nc3cccc(-c4cccc(Cl)c4)c3)CC2)o1 | 97.5% | 99%
69 | COc1cc(CNCCN2CCOCC2)ccc1OCc1ccc(Cl)cc1Cl | 102% | 101%
70 | CCN(CC)CCN1CCN(c2cncc(-c3ccc4ccccc4c3)n2)CC1 | 98.9% | 102%
71 | O=C(c1ccco1)N1CCN(c2ncnc3c2[nH]c2ccc(Br)cc23)CC1 | 99.5% | 98.2%
72 | COc1ccccc1NC(=O)Nc1nc(C(N)CCc2ccccc2)cs1 (configuration not stated) | 95.9% | 102%
73 | Cc1ccc(C(=O)N(CCCN(C)C)c2nc3ccc(Cl)cc3s2)cc1C | 99.5% | 101%
74 | CN(C)S(=O)(=O)c1cccc(NC(=O)CSc2nc3c(cc2C#N)C(=O)CC(C)(C)C3)c1 | 63.2% | 60.6%
75 | CN(C)C(=O)c1cccc(-c2cnc3c(NC=O)cc(-c4cccc(C(F)(F)F)c4)cn23)c1 | 89.1% | 93.6%
76 | Cc1ccc(CC2(OCCN(C)C)CCC(C(C)(C)C)CC2)cc1 (configuration not stated) | 99.6% | 97.3%
77 | COc1ccc2c(c1)[nH]c1c(=O)n(/N=C/C3C(C)C=C(C)CC3C)c(=O)[nH]c12 (configuration not stated) | -108% | -83.6%
78 | Cn1nnnc1Sc1ncnc2scc(-c3ccsc3)c12 | 102% | 102%
79 | Cc1ccc2cccc(OCC(=O)Nc3cccc(S(=O)(=O)N4CCCC4)c3)c2n1 | 94.5% | 97.2%
80 | CCCN(CCC)CCCNC(=S)Nc1ccc2nc(N3CCCC3)cc(C)c2c1 | 99.6% | 98.1%
81 | COc1ccc(NC(=O)Nc2nc(C(N)C3CCCCC3)cs2)cc1 (configuration not stated) | 101% | 99%
